Source: PubChem BioAssay AID2585 (National Center for Advancing Translational Sciences (NCATS), 2010)
Some of the results follow. Inconclusive results are not listed. A number with no mark means an inactive call. Active and inactive are the calls of the source. Calls follow the shape of the dose curve; as a rule, active = well fitted inhibition curve with a large enough effect; inconclusive = small, poorly fitted or top-dose-only effect; inactive = no such curve, though single readings can be large or run the other way.
% is scaled to controls: 0 for no effect and ±100 for the full control effect; potency is read from the fitted curve at half-maximal effect.
Also: nearly all actives have a fitted effect of over 45% in size.

The compounds below were run against RecQ-like DNA helicase BLM (Homo sapiens) (UniProt P54132) (assay: qHTS Confirmation Assay for Inhibitors of Bloom's syndrome helicase (BLM)). Conditions: BLM DNA unwinding, fluorescence quenching, biochemical.
Chain of RecQ-like DNA helicase BLM (Homo sapiens) (P54132 whole entry, looked up): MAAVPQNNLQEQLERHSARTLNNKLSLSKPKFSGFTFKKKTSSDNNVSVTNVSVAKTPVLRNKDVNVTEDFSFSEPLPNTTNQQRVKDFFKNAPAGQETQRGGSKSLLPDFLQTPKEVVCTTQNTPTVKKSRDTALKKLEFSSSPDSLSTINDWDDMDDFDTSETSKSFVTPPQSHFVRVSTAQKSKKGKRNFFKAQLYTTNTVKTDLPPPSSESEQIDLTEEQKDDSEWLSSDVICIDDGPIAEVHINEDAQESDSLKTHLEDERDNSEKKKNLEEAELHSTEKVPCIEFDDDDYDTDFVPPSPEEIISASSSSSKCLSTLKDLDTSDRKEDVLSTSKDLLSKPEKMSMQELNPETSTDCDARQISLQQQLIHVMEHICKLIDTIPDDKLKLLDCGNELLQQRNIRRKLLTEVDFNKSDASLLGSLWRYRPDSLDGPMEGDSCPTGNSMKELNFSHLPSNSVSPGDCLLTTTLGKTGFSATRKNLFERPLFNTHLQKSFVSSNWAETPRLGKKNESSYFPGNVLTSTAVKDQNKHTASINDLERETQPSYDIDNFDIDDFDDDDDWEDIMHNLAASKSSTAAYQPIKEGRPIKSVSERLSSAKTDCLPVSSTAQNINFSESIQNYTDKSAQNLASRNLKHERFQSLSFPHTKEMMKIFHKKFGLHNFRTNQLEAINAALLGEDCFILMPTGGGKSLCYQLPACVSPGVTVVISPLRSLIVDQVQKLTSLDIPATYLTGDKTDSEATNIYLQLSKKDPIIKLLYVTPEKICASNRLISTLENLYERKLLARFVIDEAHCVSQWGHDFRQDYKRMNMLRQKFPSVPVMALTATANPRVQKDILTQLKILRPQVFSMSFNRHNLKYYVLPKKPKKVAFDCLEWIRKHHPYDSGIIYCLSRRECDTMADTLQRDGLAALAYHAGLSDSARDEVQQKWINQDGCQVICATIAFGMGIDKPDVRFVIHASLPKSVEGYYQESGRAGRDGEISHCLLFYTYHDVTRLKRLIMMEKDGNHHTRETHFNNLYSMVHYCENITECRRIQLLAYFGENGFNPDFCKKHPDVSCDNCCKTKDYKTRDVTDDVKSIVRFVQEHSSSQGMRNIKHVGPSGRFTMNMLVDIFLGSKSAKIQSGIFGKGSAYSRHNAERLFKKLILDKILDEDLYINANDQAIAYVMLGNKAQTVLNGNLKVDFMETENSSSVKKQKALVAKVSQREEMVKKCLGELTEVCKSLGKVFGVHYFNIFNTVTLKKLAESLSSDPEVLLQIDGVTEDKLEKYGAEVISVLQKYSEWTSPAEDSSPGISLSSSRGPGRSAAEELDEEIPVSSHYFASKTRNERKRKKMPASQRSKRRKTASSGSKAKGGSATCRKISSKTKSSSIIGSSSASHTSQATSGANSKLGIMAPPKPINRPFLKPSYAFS
Text: Survival of cells and the faithful propagation of the genome depend on elaborate mechanisms of detecting and repairing DNA damage. Treatment of advanced cancer relies on radiation therapy or chemotherapy, which kill cancer cells by causing extensive DNA damage. It is often found, that cancer cells develop resistance to therapy through enhanced activity of DNA repair functions; this has led to an increased interest in developing drugs that interfere with DNA repair, which could sensitize cancer cells to conventional therapy. This validation qHTS assay pertains to human BLM, which is important in resolving abnormal DNA structures formed during replication or homologous recombination. Shutting down the expression of BLM leads to chromosomal instability and higher radiation sensitivity in cultured cells. The validation assay was a fluorescence quenching based kinetic qHTS for BLM Helicase DNA unwinding. The activity was measured as ATP-dependent separation of a 20-bp DNA duplex extended by 30-nt single-stranded tails (forked duplex). The forked DNA substrate was tagged with rhodamine fluorophore (carboxytetramethyl rhodamine, TAMRA) and BHQ-2 (Black Hole Quencher 2) dark quencher. Strand separation results in an increase in the fluorescence of TAMRA (excitation 525 nm, emission 598 nm). This substrate construct operates in a red-shifted region where very few compound library members have been noted to fluoresce (PubChem AIDs 593 and 594). An additional feature of the assay is the inclusion of 2.5 ug/ml poly (dIdC), to reduce interference by compounds such as DNA intercalators, a major source of false inhibitors. Assay Providers: Ian Hickson, University of Oxford Opher Gileadi, Structural Genomics Consortium, University of Oxford Screening Center PI: Austin, C.P. Screening Center: NIH Chemical Genomics Center [NCGC]
Three uL of reaction buffer (25 mM Tris-HCl (pH 8.0), 5 mM NaCl, 2 mM MgCl2, 1mM DTT, 0.01% Tween- 20, and 2.5 ug/ml poly(dI-dC), including enzyme (50 nM BLM), were dispensed into a 1536-well Greiner black assay plate via solenoid-valve based nanoliter dispensers. Compounds (23 nl each in columns 5-48) and control (23 nl each in column 2 as dose-response) were transferred via a Kalypsys pintool equipped with a 1536-pin array. The plates were incubated for 15 min at room temperature, and then 1 ul of substrates (200 nM DNA and 2 mM ATP, final concentrations) was added to start the reaction. The plate was transferred into a ViewLux high-throughput CCD imager where the reaction progress was measured in a discontinuous kinetic mode (two reads spaced 2 hours apart, with intermediate room temperature incubation of the covered assay plate) by using standard red-fluorescence optics (excitation filter 525 nm, emission filter 598 nm). Enzyme-free and vehicle (DMSO) controls were included for signal normalization.
Cc1ccc(-c2nc(SCc3ccc(Br)cc3)n3[nH]c(=O)cc3n2)cc1 was tested, and the Potency was 11.5 µM (active). For CN(C(=O)COC(=O)c1cc(-c2ccco2)nc2ccccc12)C1CCS(=O)(=O)C1 (configuration not stated), the Potency was 18.2 µM (active). With CC(C)(O)c1ccccc1CC[C@H](SCC1(CC(=O)O)CC1)c1cccc(/C=C/c2ccc3ccc(Cl)cc3n2)c1 the Potency was 54.1 µM (active). With COc1ccc(-c2nc3c(c(SCC(=O)Nc4ccc(C(=O)O)cc4)n2)Cc2ccccc2O3)cc1 the Potency was 5.13 µM (active). For Oc1ccc(N=Cc2sc3ccccc3c2Cl)cc1, the max response, negative = inhibition was -10.8%. CS(=O)(=O)c1ccc2nc(NC(=O)c3ccc(Cl)nc3)sc2c1 gave a max response, negative = inhibition of 0.0289%. In the case of C=C1c2cccc(OC)c2O[C@H](C(=O)OCC)[C@@H]1CCCCCC, the max response, negative = inhibition is reported as -13.8%.
